Only some compounds are listed: those with a hit (about 3.6% of all), similar ones and a draw of the others.
HSF1 inh: HSF1 inhibitors in luciferase reporter cells, primary screen, cell-based, NIH3T3, luminescence. NIH3T3-HGL HSE-luciferase, MG132-induced, luminescence 8 h; active compounds read low. activity change, negative = inhibition, % at 7.5 µM (by protocol). actives 0.77% (n = 300,000);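 active = more than half of replicate wells show activity change below -50%, luminescence cut by over half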;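 note: luciferase reports HSF-1 transcriptional activity via heat shock element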
EBV LMP1 NFkB: EBV LMP1-driven NF-kappaB luciferase reporter inhibitors, primary screen, cell-based, luminescence, single point | LMP1-induced NF-kappaB luciferase reporter cells | inhibition, % at 12.5 µM | actives 0.69% (n = 350,000) | AID 504558, 2011; in the data active = inhibition above about 41%
HSF-1 act: HSF-1 activators, primary screen, NIH3T3-HGL cells, MG132 stress, luminescence, single point. NIH3T3-HGL HSF-1 luciferase reporter, 8 h; 100% = twice DMSO control signal. activation, % at 9 µM. actives 1.7% (n = 300,000);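 active = mean replicate activation of at least 50% with a set share of replicates each reaching 50%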
TWEAK Fn14 block: inhibitors of TWEAK-Fn14 signaling, primary screen, luciferase reporter cells, uHTS; TWEAK-stimulated Fn14 reporter cells, luciferase luminescence, 8 h; inhibition, % at 10 µM; actives 2% (n = 360,000); AID 1159606, 2016; in the data active = inhibition above about 50%
LGR2 inh: inhibitors of bursicon-induced LGR2 CRE-luciferase signal, primary screen, cell-based, HEK293, CRE-luciferase reporter, bursicon stimulation; bursicon-stimulated, 4 h; actives 0.35% (n = 380,000); inhibition, % at 9.99 µM;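 active = drop in luminescence signal, shown as inhibition above about 50% in the replicate tests, limit read from the data, passing the limit was not always enough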;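 note: agonist challenge used bursicon conditioned medium at about half maximal strength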
TROY signal inh: inhibitors of TROY-driven NF-kB signaling, primary screen, Q293 LMP1-TROYcd cells, NF-kB luciferase, uHTS | Q293 LMP1-TROYcd NF-kB luciferase reporter, 4 h | inhibition, % at 10 µM | actives 0.98% (n = 360,000) | AID 1347056, 2019;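 active = compounds whose plate-normalised and pattern-corrected inhibition of the luciferase reporter signal at the single screening dose is 50% or more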
Each line names hits and unclear results; the compound was inactive in the other large screens.

COCC(=O)N1[C@@H]2c3ccc(/C=C/c4ccccc4)c(=O)n3C[C@H]1[C@H](CO)[C@H]2C(=O)N1CCCCC1	none (no result: HSF1 inh, EBV LMP1 NFkB, HSF-1 act, TWEAK Fn14 block, TROY signal inh)
CCc1ccc(C2=NN(CCC(=O)NC(C)c3ccc4c(c3)OCCO4)C(=O)CC2)cc1 (stereo unspecified)	none
CC(=O)c1cccc(NC(=S)Nc2cccc3ccccc23)c1	TROY signal inh 56.8
COc1ccc(Nc2cccc3ccccc23)cc1	TWEAK Fn14 block 104.5, TROY signal inh 81.6
C[C@@H]1CN([C@H](C)CO)C(=O)Cc2cc(NC(=O)c3ccncc3)ccc2O[C@H]1CN(C)S(=O)(=O)c1cn(C)cn1	none (no result: HSF1 inh, EBV LMP1 NFkB, HSF-1 act, TWEAK Fn14 block, TROY signal inh)
COc1ccc(NC(=S)Nc2cccc3ccccc23)cc1OC	TWEAK Fn14 block 94.5
COc1cccc(-c2nc3sc4c(c3c(=O)[nH]2)CCCCC4)c1	HSF-1 act 53
Cc1[nH]c(=O)c(C(=O)/C=C/c2ccccc2F)c2c1CCCC2	EBV LMP1 NFkB 81.0, TWEAK Fn14 block 88.8, LGR2 inh 86.2, TROY signal inh 50.4
CCc1ccc(C(=O)NC2CCCCC2)s1	HSF-1 act 54 (no result: LGR2 inh)
COCC(=O)Nc1ccc2c(c1)C(=O)N(C)C[C@H](OC)[C@@H](C)CN(C(=O)c1ccccc1F)[C@H](C)CO2	none (no result: HSF1 inh, EBV LMP1 NFkB, HSF-1 act, TWEAK Fn14 block, TROY signal inh)
CCCCCCc1cc2cc(S(=O)(=O)c3ccc(C)cc3)c(=O)oc2cc1O	TROY signal inh 51
CSCCOC(=O)C1=C(C)NC(=O)NC1c1ccc2c(c1)OCO2 (stereo unspecified)	HSF-1 act 56
CC(=O)c1ccc(NC(=O)C2CCN(S(=O)(=O)c3cccc4cccnc34)CC2)cc1	HSF1 inh -62
Cc1cc(C)nc(Nc2nc3ccccc3s2)n1	none
Cc1ccc(NC(=O)C(C)N2C(=O)c3ccccc3C2=O)cc1S(=O)(=O)N1CCOCC1 (stereo unspecified)	TROY signal inh 64 (no result: HSF1 inh, HSF-1 act)
CC(C)CCN(CCC(C)C)C(=O)Cc1c(O)c2ccccc2[nH]c1=O	HSF-1 act 53
O=C(Nc1ccc(N2CCOCC2)c(S(=O)(=O)Nc2ccccc2Cl)c1)c1ccccc1	none (no result: HSF1 inh, HSF-1 act)
O=C(CCCSc1nc2ccccc2[nH]1)N1CCN(c2ccc([N+](=O)[O-])cc2)CC1	HSF-1 act 73, TWEAK Fn14 block 50 (no result: LGR2 inh)
CCOC(=O)c1c(NC(C)=O)sc2c(O)c(Br)cc(Br)c12	HSF-1 act 52
O=C(CNS(=O)(=O)c1ccccc1)NCc1ccco1	none
O=[N+]([O-])c1ccc2nc(/C=C/c3ccc(Cl)cc3)[nH]c2c1	TWEAK Fn14 block 76, TROY signal inh 71
CC(=O)c1cccc(OCCN2C(=O)NC(C)(C)C2=O)c1	TROY signal inh 58 (no result: LGR2 inh)
CCC(=O)Nc1ccc2c(c1)C(=O)N(C)C[C@@H](OC)[C@@H](C)CN[C@@H](C)CO2	none (no result: HSF1 inh, EBV LMP1 NFkB, HSF-1 act, TWEAK Fn14 block, TROY signal inh)
COc1cccc(/C=N/Nc2cc(-n3nc(C)cc3-c3ccccc3)ncn2)c1O	TWEAK Fn14 block 61
Cc1ccc(/C=C2\SC(=S)N(CCCC(=O)NC3CCCC3)C2=O)cc1	EBV LMP1 NFkB 55
COc1ccc(NC(=O)Nc2ccc3c(c2)CC(=O)N([C@H](C)CO)C[C@@H](C)[C@@H](CN(C)Cc2ccc(C(=O)O)cc2)O3)cc1	none (no result: HSF1 inh, EBV LMP1 NFkB, HSF-1 act, TWEAK Fn14 block, TROY signal inh)
COCC(=O)Nc1ccc2c(c1)OC[C@H](C)N(C(=O)c1ccccc1F)C[C@@H](C)[C@@H](OC)CN(C)C2=O	none (no result: HSF1 inh, EBV LMP1 NFkB, HSF-1 act, TWEAK Fn14 block, TROY signal inh)
CCCNC(=O)Nc1ccc2c(c1)OC[C@@H](C)N(Cc1ccc(-c3ccccn3)cc1)C[C@@H](C)[C@@H](OC)CN(C)C2=O	none (no result: HSF1 inh, EBV LMP1 NFkB, HSF-1 act, TWEAK Fn14 block, TROY signal inh)
CCOc1ncccc1C(=O)NCCc1c[nH]c2ccccc12	HSF-1 act 89
Nc1nc(Nc2ccccc2)nc(NC2CCCCC2)c1[N+](=O)[O-]	TROY signal inh 74
CCNC(=O)C[C@@H]1C=C[C@@H](NS(=O)(=O)c2ccc(F)cc2)[C@H](CO)O1	none (no result: HSF1 inh, EBV LMP1 NFkB, HSF-1 act, TWEAK Fn14 block, TROY signal inh)
O=C(NCCO)c1cc2ccccc2c(=O)s1	none (no result: LGR2 inh)
O=S1(=O)CC(c2ccccc2)=NN=C(c2ccccc2)C1	TWEAK Fn14 block 89 (no result: HSF1 inh, HSF-1 act)
COc1ccc(C2=NN(C(=O)CN3CCCCC3)C(c3ccc(OC)cc3)C2)cc1 (stereo unspecified)	none
CC[C@@]1(C(=O)OC)N[C@H](CN(C)S(=O)(=O)c2ccc(C(F)(F)F)cc2)[C@@H]2C(=O)N(C)C(=O)[C@@H]21	TWEAK Fn14 block 82.9 (no result: HSF1 inh, HSF-1 act)

Bioassay records as filed in PubChem BioAssay.
